The text below walks through data of PubChem BioAssay (NCATS).

Assay [1] in a line: P-glycoprotein substrates identified in KB-3-1 adenocarcinoma cell line, qHTS therapeutic library screen (AID 1346986). Note: nearly all actives have a fitted effect of over 60% in size.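 Note: potency is for cytotoxicity meaning loss of cell viability.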 Particulars: KB-3-1 parental cells viability, CellTiter-Glo, 72 h; series mostly up to 44.5 µM. An outline of the steps:
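72 h cell-killing screen, 500 cells/well, CellTiter-Glo luminescence. Paired lines KB-3-1/KB-8-5-11; P-gp dependence checked by tariquidar co-treatment and HEK-293 MDR-19 versus empty-vector cells.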
On the technique in general: qHTS replaces the single test concentration by a dilution series.

Assay [2] is described as follows: P-glycoprotein substrates identified in KB-8-5-11 adenocarcinoma cell line, qHTS therapeutic library screen (AID 1346987). For activity change, negative = cytotoxicity: % is set by controls: 0 for no effect and ±100 for the full control effect. Note: nearly all actives have a fitted effect of over 65% in size. Particulars: KB-8-5-11 (P-gp overexpressing) viability, CellTiter-Glo, 72 h; series mostly up to 44.5 µM. In short, it runs like this: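 Compounds are pinned in dose-response onto KB-8-5-11 cells (500 cells/well, colchicine-free medium) and left 72 h at 37 degree C. CellTiter-Glo luminescence then yields AC50 values.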

Assay [3] deals with Furin (Homo sapiens) (UniProt P09958). Briefly: Furin counterscreen qHTS for Zika virus inhibitors (AID 1347149). Note: nearly all actives have a fitted effect of over 70% in size. Particulars: furin enzymatic counterscreen, fluorogenic substrate; series mostly up to 57.5 µM. An outline of the steps: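 Counterscreen measures cleavage of 2 microM BOC-RVRR-AMC, below its ~15 microM Km, by 5 nM full-length human furin at pH 7.0 after a 15-min compound preincubation. Inhibition derives from the 15-min fluorescence increase at 37C.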
Sequence of Furin (Homo sapiens) (P09958 whole entry, looked up): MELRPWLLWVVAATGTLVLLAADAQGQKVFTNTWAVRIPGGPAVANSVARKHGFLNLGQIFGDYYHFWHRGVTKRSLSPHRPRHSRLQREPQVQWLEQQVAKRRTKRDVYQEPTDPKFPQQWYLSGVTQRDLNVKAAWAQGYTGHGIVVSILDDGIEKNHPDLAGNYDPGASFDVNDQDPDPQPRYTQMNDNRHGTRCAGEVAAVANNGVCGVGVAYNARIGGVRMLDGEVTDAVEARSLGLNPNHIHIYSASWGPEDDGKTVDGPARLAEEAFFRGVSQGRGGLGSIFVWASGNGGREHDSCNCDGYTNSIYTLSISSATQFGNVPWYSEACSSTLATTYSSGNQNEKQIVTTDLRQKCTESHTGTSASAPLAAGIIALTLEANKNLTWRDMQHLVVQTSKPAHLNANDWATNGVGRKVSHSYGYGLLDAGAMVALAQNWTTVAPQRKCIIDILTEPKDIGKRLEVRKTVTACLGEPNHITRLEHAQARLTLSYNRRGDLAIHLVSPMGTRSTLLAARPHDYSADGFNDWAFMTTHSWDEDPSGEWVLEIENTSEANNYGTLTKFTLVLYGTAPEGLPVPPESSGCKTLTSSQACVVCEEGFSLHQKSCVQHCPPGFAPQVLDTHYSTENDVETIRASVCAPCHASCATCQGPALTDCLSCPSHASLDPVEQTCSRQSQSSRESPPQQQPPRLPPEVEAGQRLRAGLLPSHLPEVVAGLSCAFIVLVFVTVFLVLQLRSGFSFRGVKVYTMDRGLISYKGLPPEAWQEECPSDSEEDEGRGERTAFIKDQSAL

Values joined by “and” are separate entries in the source; they are usually repeats but may differ in a detail not shown here. Equal values may be shown once. Records with an inconclusive call do not appear. More than one record can exist for a structure, and the calls need not agree. Active and inactive are the calls of the source. Calls come from the whole dose curve; as a rule, active = well fitted curve in the direction sought with a large enough effect; inconclusive = small, poorly fitted or top-dose-only effect, or another doubt; inactive = no such curve, though single readings can be large; an effect the other way counts as inactive or inconclusive.
Potency is the fitted concentration of half-maximal effect.

As to `O=C(Cn1c2ccccc2c2nc3n(c(=O)c21)CCS3)N1CCCC1`, the Potency entry in assay [1] and in assay [2] was “inactive” each time.

In the case of H-DPPDPDRFYGMM-NH2, the Potency result in assay [1] and in assay [2] was “inactive” in each case.

Take `C/C=C(/C)C(=O)O[C@@H]1C[C@@H](OC(=O)/C(C)=C\C)[C@@]2(C)C3C(=O)C=C(C)C2C3C1(C)C`: the Potency entry in assay [1] and in assay [2] was “inactive” in each case.

In the case of `CCC(C)/C=C(C)/C=C/C1=CC2=C(Cl)C(=O)C(C)(OC(C)=O)C(=O)C2=CN1C(CCC(=O)O)C(=O)O` (configuration not stated), the Potency result in assay [1] and in assay [2] was “inactive” each time.

In the case of `C=C1C2(C)CC3C4(C)C=CC(=O)OC(C)(C)C4CCC3(C)C1(C(=O)OC)C(=O)C(C)(O)C2=O` (configuration not stated), the Potency entry in assay [1] and in assay [2] was “inactive” in each case.

Regarding `C[C@@H]1O[C@@H](O[C@H]2[C@H](O[C@H]3[C@H](O[C@H]4CC[C@@]5(C)C(CC[C@]6(C)C5CC=C5[C@@H]7CC(C)(C)C[C@@H](O)[C@]7(C)CC[C@]56C)[C@@]4(C)CO)O[C@H](C(=O)O)[C@@H](O)[C@@H]3O)O[C@H](CO)[C@H](O)[C@@H]2O)[C@H](O)[C@H](O)[C@H]1O` (some centres not stated), the outcome in assay [1] and in assay [2] was “inactive [at 9.29 µM]” in each case.

On to `Cc1c(F)cc(C(=O)NC2CC2)cc1-c1ccc(C(=O)NCC(C)(C)C)cn1`, for which the Potency was 0.92 µM (active) in assay [1]; “inactive and 1.03 µM (active)” in assay [2].

On to `C[C@]1(C2CCCC2)Cc2cc(OCC(=O)O)c(Cl)c(Cl)c2C1=O`, for which the Potency result in assay [1] and in assay [2] was “inactive” each time.

As for `CC(C)C1NC(=O)C2CCCN2C1=O` (configuration not stated), the Potency result in assay [1] and in assay [2] was “inactive” each time.

As for `Cc1c(-c2ccc3c(c2)OCO3)oc2ccc(C(O)C(C)O)cc12` (configuration not stated), the Potency entry in assay [1] and in assay [2] was “inactive” in each case.

For `COC(=O)C1=CO[C@@H](O[C@@H]2O[C@H](CO)[C@@H](O)[C@H](O)[C@H]2O)[C@@H]2[C@@H](CO)[C@@H](O)C(O)[C@H]12` (some centres not stated), the Potency entry in assay [1] and in assay [2] was “inactive” throughout.

For the molecule `C=C1CCc2occ(C)c2[C@H]2[C@H]1[C@@]13O[C@@]1(C[C@@H](C)[C@H]3OC(C)=O)[C@H]1O[C@@]21C`, the Potency entry in assay [1] and in assay [2] was “inactive” each time.

On to `CC1OC(OC2CCC3(C)C(CCC4(C)C3C=CC35OCC6(CCC(C)(C)CC63)CCC45C)C2(C)CO)C(OC2OC(CO)C(O)C(O)C2O)C(O)C1OC1OC(CO)C(O)C(O)C1O` (configuration not stated), for which the outcome in assay [1] was “inactive [at 9.29 µM]”. Besides, the activity change, negative = cytotoxicity in assay [2] was 2.86% [at 9.29 µM] (inactive).

With `C/C=C/C=C/C=C/C(=O)N(C)C(C(=O)NC(C)C(=O)N1CCCC1C(N)=O)C(C)C` (configuration not stated), the Potency result in assay [1] and in assay [2] was “inactive” in each case.

Consider `C=C1C(O)CC2C(C(=O)O)=COC(O[C@@H]3O[C@H](COC(=O)c4ccc(O)cc4)[C@@H](O)[C@H](O)[C@H]3O)C12` (some centres not stated), for which the Potency result in assay [1] and in assay [2] was “inactive” in each case.

Turning to `O=C(O)/C=C/c1ccc2occc2c1O[C@@H]1O[C@H](CO)[C@@H](O)[C@H](O)[C@H]1O`, the Potency result in assay [1] and in assay [2] was “inactive” each time.

Take `CC(C)(O)/C=C/C(=O)[C@](C)(O)[C@H]1[C@H](O)C[C@@]2(C)[C@@H]3CC=C4[C@@H](C=C(O[C@@H]5O[C@H](CO)[C@@H](O)[C@H](O)[C@H]5O)C(=O)C4(C)C)[C@]3(C)C(=O)C[C@]12C`: the Potency entry in assay [2] was “inactive”.

Take `CC(C)=CCC[C@](C)(O[C@@H]1O[C@H](CO)[C@@H](O)[C@H](O)[C@H]1O)[C@H]1CC[C@]2(C)[C@@H]1[C@H](O)CC1[C@@]3(C)CC[C@H](O)C(C)(C)C3[C@@H](O[C@@H]3O[C@H](CO)[C@@H](O)[C@H](O)[C@H]3O[C@@H]3O[C@@H](C)[C@H](O)[C@@H](O)[C@H]3O)C[C@]12C` (some centres not stated): the outcome in assay [2] is “inactive [at 9.29 µM]”.

For the molecule `C[C@@H]1CC[C@]2(C(=O)O[C@@H]3O[C@H](CO[C@@H]4O[C@H](CO)[C@@H](O)[C@H](O)[C@H]4O)[C@@H](O)[C@H](O)[C@H]3O)CC[C@]3(C)C(=CCC4[C@@]5(C)CC[C@H](O)[C@](C)(C(=O)O)C5CC[C@]43C)[C@@H]2[C@]1(C)O` (some centres not stated), the outcome in assay [2] was “inactive [at 9.29 µM]”.

Consider `CC(C)CC(=O)OC[C@@]1(O)C[C@@]23CC[C@H]4[C@@](C)(CCC[C@@]4(C)C(=O)O)[C@@H]2CC[C@@H]1C3`, for which, in assay [2], the Potency result is “inactive”.

Regarding `Cc1ccccc1NC(=O)Nc1ccc(CN2C(=O)N([C@@H](CC(C)C)C(=O)N[C@@H](CC(=O)O)c3ccccc3)C(=O)C2(C)C)cc1`, the Potency result in assay [1], in assay [2] and in assay [3] was “inactive” throughout.

Take `CC1=C(C(=O)OC2OC(COC3OC(CO)C(O)C(O)C3O)C(O)C(O)C2O)C(C)(C)CCC1` (configuration not stated): the Potency entry in assay [1] and in assay [2] was “inactive” throughout.

As for `CC1(C)CC=C(c2cnc3ccccc3c2)c2cc(C(=O)Nc3ccc(C(=O)O)cc3)ccc21`, in assay [1], the Potency result was “inactive”. Also, the Potency in assay [3] is 44.1 µM (active).

As for `C=C1CCC2[C@](C)(CO)CCC[C@@]2(C)[C@@H]1CCC1=CCOC1=O` (some centres not stated), the Potency result in assay [2] is “inactive”.

With `COc1ccc(/C=C/C(=O)O[C@@H]2[C@@H](OC(C)=O)[C@@H](OC(C)=O)[C@H](O[C@H]3[C@@H]4C=CO[C@@H](O[C@@H]5O[C@H](CO)[C@@H](O)[C@H](O)[C@H]5O)[C@@H]4[C@@]4(CO)O[C@@H]34)O[C@H]2C)cc1`, the Potency entry in assay [2] is “inactive”.

For `O=C(O)CC1(O)C(=O)Nc2ccccc21` (configuration not stated), in assay [2], the Potency result was “inactive”.

With `COc1ccc(C(=O)CC(=O)O)c2c1C=CC(C)(C)O2`, the Potency result in assay [2] was “inactive”.
